GIRK2 act = Activates human GIRK2-containing potassium channels. activation (% efficacy), % for hits at 37.5 µM. AID 1259324. 34,000 tested, under 10 active. HEK293 GIRK2/NPY4 cells, thallium flux fluorescence. P48051;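 active means primary screen hit, no activity in plain HEK293 cells, and in GIRK2-only cells above 5% efficacy rising with concentration; inactive means the rest, including fluorescent compounds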;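 further: efficacy is normalized control-subtracted fluorescence 15 s after thallium addition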
Target sequence (P48051 whole entry, looked up): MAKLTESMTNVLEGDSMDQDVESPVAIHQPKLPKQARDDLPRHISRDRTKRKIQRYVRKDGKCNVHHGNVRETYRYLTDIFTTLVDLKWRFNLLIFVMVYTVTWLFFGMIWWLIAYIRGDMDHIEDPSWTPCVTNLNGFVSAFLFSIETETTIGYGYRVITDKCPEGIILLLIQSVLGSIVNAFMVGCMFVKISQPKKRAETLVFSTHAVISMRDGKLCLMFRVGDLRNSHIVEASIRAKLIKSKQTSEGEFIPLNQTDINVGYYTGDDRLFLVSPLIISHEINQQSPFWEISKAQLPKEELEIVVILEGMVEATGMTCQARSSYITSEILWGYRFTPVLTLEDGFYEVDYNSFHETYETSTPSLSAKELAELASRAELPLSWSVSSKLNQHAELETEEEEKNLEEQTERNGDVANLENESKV
AMPAR-TARP mod = GluA2-stargazin AMPA receptor complex modulation; O88602+P19491; HEK293 GluA2+stargazin, membrane potential dye (FDSS), glutamate EC50; hits were called plate by plate, in both directions; calls only at 30 µM; 40,000 compounds, 3.5% hits; AID 1259245;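 active means any of four per-well response measures lying three or more SD from its plate-wide compound average, in either direction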
* = called active by the depositor; i = inactive; x = no result given; + = active, no number; ! = not active in a repeat; [ ] = dose if it differs, or a comment. The entries come from a sample that favours hits as a whole.

SMILES | GIRK2 act | AMPAR-TARP mod
CC(=O)Nc1ccc2c(c1)CC(=O)N2C | x | i
COc1ccc(-c2ccc(=O)n(CCCNC(=O)C3CCCCC3)n2)cc1 | i | i
COc1ccc(Cl)cc1NC(=O)Cc1csc(Nc2ccc(F)cc2)n1 | i | i
COc1cc(S(=O)(=O)N2CCN=C2c2ccccc2)ccc1F | x | i
Cc1cccc(NC(=O)CSc2nc3nc(C)cc(C)c3c(=O)[nH]2)c1 | x | i
COc1cc(NC(=O)Nc2ccc(CN3CCN(C)CC3)cc2)cc(OC)c1OC | i | i
O=C(NCCOc1ccc(F)cc1)c1c(F)cccc1Cl | i | +
CCc1ccc(S(=O)(=O)N2CCN(c3cccc(Cl)c3)CC2)cc1 | x | i
Cc1ccc(-n2nc3c(c2-n2cccc2)CN(C(=O)c2ccno2)C3)cc1C | i | i
Cn1cccc1CN(C(=O)COc1ccc(Cl)cc1Cl)C1CC1 | i | x
O=C(Cc1cc(-c2ccco2)on1)Nc1ccc(OC(F)(F)F)cc1 | i | i
O=S(=O)(Nc1cccc(C(F)(F)F)c1)c1c(Cl)cccc1Cl | i | +
Cc1cc(-c2nnc(NC(=O)c3ccc(SC(C)C)cc3)o2)nn1C | i | i
COc1cc(-c2cc(C(=O)O)c3[nH]c(-c4ccccc4)nc3n2)ccc1O | i | x
O=C(NCC1CCN(c2ncccn2)CC1)c1ccc(Br)o1 | i | i
CC(C)Sc1cccc(C(=O)Nc2sccc2C(N)=O)c1 | x | +
COc1ccc(CCNC(=O)Nc2ccc3c(c2)N(S(=O)(=O)c2ccccc2)CCC3)cc1 | x | +
O=S(=O)(c1ccc(F)cc1F)N1CCN(c2ccc(N3CCOCC3)nn2)CC1 | i | i
Cc1cc(C)c2c(=O)[nH]c(SCC(N)=O)nc2n1 | x | +
CCCc1c(C(=O)Nc2ccccc2F)nnn1-c1ccccc1 | 7.0%*[25 µM] | i
Cc1ccc2c(CC(=O)Nc3cccc(Cl)c3C)cc(=O)oc2c1 | i | i
Cc1cnn(C)c1C(=O)Nc1nnc(-c2ccnn2C)o1 | i | i
O=C(NCCCn1nc(-c2cccs2)ccc1=O)Nc1ccc(F)cc1 | i | i
O=C(NCC(c1cccc2ccccc12)N1CCOCC1)c1ccc(Br)cc1 (stereo not given) | i | +
COCCNC(=O)CCc1csc(NC(=O)c2ccc[nH]c2=O)n1 | i | +
SMILES | GIRK2 act | AMPAR-TARP mod
COc1ccc(N2C(=O)CS(=O)(=O)C23C(=O)N(Cc2ccccc2C)c2ccccc23)cc1 (stereo not given) | x | +
O=C(Cc1csc(Nc2ccccc2)n1)NCCc1ccccc1 | i | i
O=C(CCc1ccccc1)NCC1(c2ccccc2)CCOCC1 | i | x
CCCS(=O)(=O)N1CCN(Cc2nnnn2-c2ccc(Cl)cc2)CC1 | i | i
Cc1ccc(C(=O)N2CCN(c3nc(C)cc(N4CCCCC4)n3)CC2)cc1 | x | i
COc1ccc(C(=O)C2C(=O)N(c3ccccc3)N=C2C)c(OC)c1 (stereo not given) | i | +
Fc1ccccc1N1CCN(c2cc(SCc3ccccn3)ncn2)CC1 | i | i
COc1ccc2c(=O)c(Oc3ccc(C(=O)NCCN4CCOCC4)cc3)coc2c1 | i | i
O=S(=O)(Cc1cccc(F)c1)NCC(O)c1ccc(C(F)(F)F)cc1 (stereo not given) | i | +
COCCn1c(=NC(=O)c2ccno2)sc2cc(F)cc(F)c21 | i | +
COc1ccc(CCNC(=O)COc2ccc(C(C)C)c(C)c2)cc1OC | i | +
CCc1ccc(S(=O)(=O)Nc2ccc3c(c2)N(C(=O)C2CCCC2)CC3)s1 | i | i
O=C(NCC(c1cccc2ccccc12)N1CCOCC1)c1cccc(Br)c1 (stereo not given) | i | i
CCOC(CNC(=O)C(=O)Nc1ccc(N2CCCS2(=O)=O)cc1)OCC | x | i
CCCS(=O)(=O)N1CCCc2cc(NS(=O)(=O)c3cc(C)ccc3OC)ccc21 | x | +
COc1ccc(CCC(=O)Nc2sc(SCC(N)=O)nc2-c2ccccc2)cc1 | i | i
CC(C)(C)OC(=O)N1CCC(Cn2c(C(F)(F)F)nc3ccccc32)CC1 | i | +
CCS(=O)(=O)c1ccc(CC(=O)N2CCN(c3nc4c(C)ccc(Cl)c4s3)CC2)cc1 | x | +
COc1cc(OC)cc(C2=NC3(CCCC3)N=C2SCC(=O)Nc2ccccc2)c1 | i | +
COc1ccc(Cl)cc1NC(=O)Cn1c2c(c(=O)n(C3CCCCC3)c1=O)CCC2 | i | i
COc1ccc(S(=O)(=O)NCC(c2ccsc2)N(C)C)cc1Cl (stereo not given) | i | i
COc1cc(Br)c(/C=C/c2ccc3cccc(O)c3n2)cc1OC | x | i

Screening data deposited in PubChem BioAssay by several laboratories.
